Bst PK mod – Pyruvate Kinase; purified pyruvate kinase, luminescence ATP production; ribose 5-phosphate activator present at AC10; Potency, µM; 51,000 compounds, 1.2% hits; AID 361, 2006; in the data active = potency below about 11 µM; inconclusive = mostly about 12 µM to 25 µM;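 the screen sought inhibitors and activators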;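 also: scaled between full activation by ribose 5 phosphate and full inhibition by luteolin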
Luciferase inh – qHTS Assay for Inhibitors of Firefly Luciferase; 72,000 compounds, 2.2% hits; AID 411, 2009; purified firefly luciferase, luminescence, 8 min; Potency, µM (highest dose often 57.1 µM), inactives show top-dose activity change, negative = inhibition, actives largely listed as inhibitors; Luciferin 4-monooxygenase (Photinus pyralis), P08659; active = well fitted inhibition curve with a large enough effect; inconclusive = small, poorly fitted or top-dose-only effect; also: nearly all actives have a fitted effect of over 40% in size
Target sequence (P08659 whole entry, looked up): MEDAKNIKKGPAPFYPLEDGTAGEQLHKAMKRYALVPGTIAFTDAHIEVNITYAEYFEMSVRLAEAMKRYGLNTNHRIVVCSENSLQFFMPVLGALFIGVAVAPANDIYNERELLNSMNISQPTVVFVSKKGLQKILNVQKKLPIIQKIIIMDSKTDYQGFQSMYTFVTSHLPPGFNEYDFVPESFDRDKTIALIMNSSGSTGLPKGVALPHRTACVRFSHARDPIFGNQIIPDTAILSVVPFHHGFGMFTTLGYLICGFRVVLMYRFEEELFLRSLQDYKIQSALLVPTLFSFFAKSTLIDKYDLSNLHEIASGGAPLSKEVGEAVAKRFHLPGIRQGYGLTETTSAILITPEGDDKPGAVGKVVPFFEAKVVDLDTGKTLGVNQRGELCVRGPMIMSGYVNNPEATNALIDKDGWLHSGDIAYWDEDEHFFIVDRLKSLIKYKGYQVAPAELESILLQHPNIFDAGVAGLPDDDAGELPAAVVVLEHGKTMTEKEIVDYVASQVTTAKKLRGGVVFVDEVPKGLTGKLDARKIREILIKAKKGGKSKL
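Luminescence read-out after 8 min at room temperature; enzyme reaction used luciferin plus 10 uM ATP (linear range) in imidazole buffer pH 7.2 with KCl, MgCl2, Tween 20 and BSA. Each sample was run as a titration.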
An asterisk follows results filed as active; i = inactive; ? = inconclusive; nt = no result given; ! = a repeat was not active; [ ] = another dose, or the depositor's remark. A selection: hits, their analogues and other compounds. The true share with any hit is near 2.5%. Unless noted, % is scaled to controls: 0 for no effect and ±100 for the full control effect; potency is read from the fitted curve at half-maximal effect.

SMILES	Bst PK mod	Luciferase inh
O=C(c1ccco1)N1CCN(C(=O)c2cc(-c3ccccn3)nc3ccc(Cl)cc23)CC1	i	-10.9%
Cc1cc2c(C)nc(-c3ccccc3)nc2o1	>57	1.3%
CCN(CC)C(=O)Oc1ccc2c(=O)c(-c3ccc(OC)cc3)coc2c1	>57	-28.9%
Cc1c(C(=O)Nc2ccncc2)oc2ccccc12	>57	-10.4%
Cc1csc2ncc(C(=O)NCc3ccccn3)c(=O)n12	nt	1.4%
O=C(c1cnccn1)N1CCC2(CC1)CN(c1cccc(-c3ccccc3)c1)C2	nt	-2.4%[11.4 µM]
O=C(OCc1nc2ccccc2c(=O)[nH]1)c1cccs1	>57	-0.5%
C/C(=N\O)C(=O)NCC1CCNCC1	>57	1.0%
CCCc1cc(C(=O)Nc2sc3c(c2C#N)CCC3)no1	nt	0.1%
Cc1nc(-c2ccc(C(=O)O)cc2)cs1	>57	-2.5%
COc1ccccc1C(=O)NCc1ccc2c(c1)OCO2	nt	0.8%
O=C(Nc1ccc(C2CCCCC2)cc1)C1CCCN(c2ncccn2)C1 (centres undefined)	>57	-1.5%
Cc1c(CCC(=O)O)c(=O)oc2cc3occ(-c4ccc(F)cc4)c3cc12	8.31*	-1.0%
COc1cc(-c2nnc(-c3cccs3)o2)cc(OC)c1OC	>57	-2.9%
CCOc1ccc(C(=O)NCCn2cc(SCC(=O)Nc3cc(C)on3)c3ccccc32)cc1	>57	15.8µM*
Cn1nnc(NC(=O)c2ccccc2F)n1	nt	-12.2%
O=C(Oc1ccc2c(=O)c(Cl)coc2c1)c1ccncc1	>57	1.9%
CCn1nc(NC(=O)c2ccccn2)c2cc3cc(C)ccc3nc21	nt	7.94µM*
Cc1nn(-c2ccccn2)c2c1-c1nc(N)ncc1CC2	?	10µM*
O=C(CSc1nnc(SCc2ccc(Cl)cc2)s1)N1CCOCC1	nt	12.6µM*
Cc1ccc2c(CC(=O)N3CCc4ccccc43)coc2c1	>57	20µM*
Cn1cccc1C(=O)OCc1csc(-c2ccccc2)n1	9.32*	7.94µM*
O=C(Nc1ccc2oc(-c3ccncc3)nc2c1)c1cccs1	3.58*	-9.6%
COc1ccc(COC(=O)N/N=C2/C[C@@H](O)[C@@H](O)[C@@H]3[C@@H]4C(=O)N(C(C)(C)C)C(=O)[C@H]4CC[C@H]23)cc1	nt	-0.1%[11.4 µM]
COC(=O)N1CCC[C@@]2(CCN(C(c3ccccc3)c3ccccc3)C2)C1	nt	1.9%[11.4 µM]
SMILES	Bst PK mod	Luciferase inh
O=C(OCc1nc2ccccc2s1)c1cccs1	nt	10µM*
Cc1cc(C(=O)CN2C(=O)CCC2=O)c(C)n1Cc1ccccc1	>57	-2.8%
CC(=O)NCCNc1ncncc1-c1ccccc1C(F)(F)F	nt	0.1%[2.29 µM]
CCOC(=O)Cc1csc(NC(=O)c2ccc3c(c2)OCO3)n1	nt	20µM*
COc1ccc(/C=C\C(=O)Nc2ccccc2C(=O)O)cc1OC	nt	31.6µM*!
COc1ccc(CC(=O)Nc2cc(C)on2)cc1	>57	-2.9%
COc1ccc(N(C)S(=O)(=O)c2ccc3c(c2)CCC(=O)N3)cc1	>57	4.5%
CCc1cc2c(cc3c(=O)n(CC(=O)N4CCN(c5ccccn5)CC4)nc(CC)n32)s1	>57	2.4%
C=CCNc1ncnc2c1cnn2-c1cccc(C)c1	nt	10µM*
CC(C)(C)n1ncc2c(=O)n(CC(=O)NCc3ccccc3Cl)cnc21	nt	25.1µM*
O=C(C1CCN(S(=O)(=O)c2cccc3cccnc23)CC1)N1CCCC1	nt	2.5%
CCCOC(=O)c1ccc(-n2nnnc2SCC(=O)N2CCCCC2)cc1	nt	0.3%
Cc1nc2ccccn2c1-c1nnco1	>57	-2.8%
CCCn1nc(NS(=O)(=O)c2ccccc2)c2cc3ccccc3nc21	>57	2.4%
O=C(N[C@@H](Cc1ccccc1)C(=O)O)c1cccnc1	nt	2.4%
CCOCCn1c(=O)c2c(nc3n2CCN3c2ccccc2)n(C)c1=O	>57	0.3%
O=c1c2cn[nH]c2nc(SCc2ccc3c(c2)OCCO3)n1-c1ccccc1	>57	-1.4%
COc1ccccc1N(CC(=O)NCc1ccccn1)S(C)(=O)=O	nt	0.7%
CC(C)(C#N)Nn1cnnc1	>57	0.8%
Fc1ccc([C@H]2CCNC[C@H]2COc2ccc3c(c2)OCO3)cc1	nt	5.01µM*
CC(C)(C)C(=O)Nc1ccc(-c2cn3ccsc3n2)cc1	1.57*	1µM*
COc1ccc2nc(NC(=O)C3CCN(S(=O)(=O)c4cccc5nsnc45)CC3)sc2c1	2.98*	-2.0%
Cc1nc2nc(-c3cccs3)cn2nc1C	nt	20µM*
Cc1cc(N)c2cc(NC(=O)Nc3ccc4nc(C)cc(N)c4c3)ccc2n1	nt	2.6%[11.4 µM]
O=C(Nc1nc(=O)c2ccccc2s1)c1ccccc1	i	-19.9%[25.5 µM]
SMILES	Bst PK mod	Luciferase inh
COc1ccc(C(=O)Nc2ccc(-c3cn4ccsc4n3)cc2)cc1S(=O)(=O)N1CCOCC1	>57	-3.1%
COCCNc1ncnc2nc[nH]c12	>57	1.3%
CC1=C(C(=O)OCC2CCCO2)C(c2ccccc2)NC(=O)N1 (centres undefined)	nt	3.4%
COc1ccc(NC(=O)CSc2nc3c(c(=O)n2-c2ccc(F)cc2)SCC3)c(OC)c1	>57	0.7%
C[C@@H]1/C=C\CC(=O)OC[C@H](C)C(=O)N2CCC[C@@H]2C(=O)OC1	nt	-0.3%[11.4 µM]
Cc1cc(-c2nnco2)c(C)n1-c1ccccc1	nt	12.6µM*
Cn1c2ccc(F)cc2c2ncn(CCN3CCOCC3)c(=O)c21	nt	0.0%
CN(C)c1ccc(-c2nc(Nc3ccncc3)c3ccccc3n2)cc1	nt	0.398µM*
O=C(c1cccnc1)N1CCN(CCCc2ccccc2)CC1	>57	1.2%
C/C(=N/Nc1ccc2ccccc2n1)c1ccccc1O	nt	1.26µM*
CC1=CC(=C2C(=O)c3ccccc3C2=O)C=C(C)N1C	nt	15.8µM*
OCCNCc1ccc(OC2CCCC2)cc1	>57	0.1%
Cc1ccsc1C(=O)OCC(=O)N1CCOCC1	>57	4.5%
c1ccc(-c2noc(-c3cccc4ccccc34)n2)cc1	i	15.8µM*
CCOC(=O)CNc1ncnc2nc[nH]c12	nt	10µM*
Cc1ccc(C)c(OCCCC(C)(C)C(=O)O)c1	>25.6	-0.1%[25.5 µM]
Cc1ccc(S(=O)(=O)N(C)Cc2nc(-c3ccncc3)no2)cc1	>57	3.9%
Cc1cc(C(=O)OCCO)c(C#N)c(N)n1	>57	0.5%
CCCN1Cc2cccc(C(=O)Nc3ccc4c(c3)OCO4)c2C1=O	nt	-2.2%
COC(=O)C1(C(O)C(=O)c2ccc(C)cc2C)CCCCC1 (centres undefined)	>57	0.2%
Cc1c(C(=O)Nc2ccc(N3CCOCC3)cc2)oc2ccccc12	?	2.51µM*
O=S(=O)(/N=C(/Nc1cc(N2CCOCC2)ncn1)c1ccc(F)cc1)c1ccccc1	>57	-0.3%
COCCn1c(C)cc(C(=O)CSc2nnc(C)s2)c1C	?	10µM*
CCOc1ccccc1NC(=O)CSc1nc2c(c(=O)n1C)SC(C)C2 (centres undefined)	nt	-2.1%
COCCn1c(C)cc(C(=O)CSc2n[nH]c(N)n2)c1C	>57	-4.4%
SMILES	Bst PK mod	Luciferase inh
CCOC(=O)N1CCN(c2c(NCCN3CCCCC3CC)c(=O)c2=O)CC1 (centres undefined)	nt	3.0%
O=C(Nc1ccc(F)c(Cl)c1)c1ccc2c(=O)n3c(nc2c1)CCCCC3	>57	?
Cc1ccccc1C(=O)Nc1ccc2c(c1)OCO2	?	15.8µM*
COc1cc(SC)ccc1C(=O)Nc1ccc2c(c1)OCCO2	nt	1.26µM*
CCOc1ccc(C(=O)Nc2nnn(CC)n2)cc1	nt	25.1µM*
COc1ccc(OC)c(Nc2nc(-c3cccs3)cs2)c1	nt	-7.2%
CC(C)=CCNc1ncnc2nc[nH]c12	nt	2.2%[11.4 µM]
COc1ccc(-c2nnc(-c3ccc(N(C)C)cc3)o2)cc1	>11.4	-4.5%
Cc1nn(-c2ccccc2)c(Cl)c1C1C(C#N)=C(N)OC2=C1C(=O)CC(C)(C)C2 (centres undefined)	>57	2.5%
CCCCc1c(O)c2ccccc2[nH]c1=O	>57	-0.1%

Bioassay records deposited in PubChem by National Center for Advancing Translational Sciences (NCATS).
